Test results taken from article PMC7862700, “An all-to-all approach to the identification of sequence-specific readers for epigenetic DNA modifications on cytosine”.

How the values were obtained:
Assay in all cases: DAPPL (digital affinity profiling via proximity ligation, sequencing); 10 mM Tris-HCl pH 7.5, 50 mM NaCl, 1 mM DTT, 4% glycerol, room temperature, 30 min; GST-TFs on glutathione beads, 16-mer random dsDNA library, 0.1% formaldehyde crosslink after washing; high values mean tight binding
Conditions in all cases: protein: recombinant; tags: N-terminal GST; dsDNA, one strand shown
FLI1 = target: T1, FLI1 (Homo sapiens, UniProt Q01543 1-452)
T1 sequence: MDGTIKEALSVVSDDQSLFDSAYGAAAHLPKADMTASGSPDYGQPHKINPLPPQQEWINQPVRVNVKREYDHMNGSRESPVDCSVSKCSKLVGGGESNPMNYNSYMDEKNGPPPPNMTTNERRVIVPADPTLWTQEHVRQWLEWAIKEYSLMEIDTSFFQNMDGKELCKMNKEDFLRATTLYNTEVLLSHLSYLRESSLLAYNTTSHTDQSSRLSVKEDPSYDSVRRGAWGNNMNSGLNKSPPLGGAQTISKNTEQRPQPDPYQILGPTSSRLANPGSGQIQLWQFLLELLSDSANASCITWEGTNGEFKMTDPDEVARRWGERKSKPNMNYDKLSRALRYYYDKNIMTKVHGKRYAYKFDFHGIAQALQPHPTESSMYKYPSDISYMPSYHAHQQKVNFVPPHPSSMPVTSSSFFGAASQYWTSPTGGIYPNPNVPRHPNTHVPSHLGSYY
In short: (§1)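 Human transcription factors were made in yeast as GST fusions, captured on glutathione beads and barcoded with DNA. With a tag-only sample included, the pool was incubated with 200 nmole of a random double-stranded 16-mer DNA library in Tris/NaCl/DTT/glycerol buffer at room temperature for 30 min, then crosslinked with 0.1% formaldehyde after washing, ligated by proximity, amplified and sequenced. For binding signal, each hexamer's read frequency for a factor is divided by its frequency for the tag-only sample.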

ELK1 = target: T2, ELK1 (Homo sapiens, UniProt P19419 1-428)
T2 sequence: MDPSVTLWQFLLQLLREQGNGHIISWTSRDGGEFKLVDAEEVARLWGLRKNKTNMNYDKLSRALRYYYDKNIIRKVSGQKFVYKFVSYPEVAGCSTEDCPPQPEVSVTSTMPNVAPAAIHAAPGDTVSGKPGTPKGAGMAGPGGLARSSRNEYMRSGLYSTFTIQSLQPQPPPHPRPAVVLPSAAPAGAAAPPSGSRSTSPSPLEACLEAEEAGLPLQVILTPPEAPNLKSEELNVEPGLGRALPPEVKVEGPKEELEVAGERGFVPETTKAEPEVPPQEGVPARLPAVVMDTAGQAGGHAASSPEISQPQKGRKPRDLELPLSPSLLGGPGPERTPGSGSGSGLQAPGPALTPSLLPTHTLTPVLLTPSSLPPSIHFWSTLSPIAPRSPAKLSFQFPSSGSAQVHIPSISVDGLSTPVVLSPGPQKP
In short: as §1

GABPA = target: T3, GABPA (Homo sapiens, UniProt Q06546 1-454)
T3 sequence: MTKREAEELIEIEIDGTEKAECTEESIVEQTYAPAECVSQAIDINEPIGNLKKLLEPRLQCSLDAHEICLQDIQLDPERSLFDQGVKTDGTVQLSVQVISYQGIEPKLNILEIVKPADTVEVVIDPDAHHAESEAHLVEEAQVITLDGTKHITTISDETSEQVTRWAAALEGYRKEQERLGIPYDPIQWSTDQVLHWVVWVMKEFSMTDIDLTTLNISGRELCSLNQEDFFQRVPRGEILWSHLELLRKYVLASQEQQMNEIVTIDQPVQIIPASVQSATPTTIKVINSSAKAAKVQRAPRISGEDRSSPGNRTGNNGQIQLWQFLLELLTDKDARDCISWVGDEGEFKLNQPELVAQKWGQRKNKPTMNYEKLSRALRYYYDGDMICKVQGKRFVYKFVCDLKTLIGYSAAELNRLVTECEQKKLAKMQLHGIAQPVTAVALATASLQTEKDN
In short: as §1

ERG = target: T4, ERG (Homo sapiens, UniProt P11308 1-479)
T4 sequence: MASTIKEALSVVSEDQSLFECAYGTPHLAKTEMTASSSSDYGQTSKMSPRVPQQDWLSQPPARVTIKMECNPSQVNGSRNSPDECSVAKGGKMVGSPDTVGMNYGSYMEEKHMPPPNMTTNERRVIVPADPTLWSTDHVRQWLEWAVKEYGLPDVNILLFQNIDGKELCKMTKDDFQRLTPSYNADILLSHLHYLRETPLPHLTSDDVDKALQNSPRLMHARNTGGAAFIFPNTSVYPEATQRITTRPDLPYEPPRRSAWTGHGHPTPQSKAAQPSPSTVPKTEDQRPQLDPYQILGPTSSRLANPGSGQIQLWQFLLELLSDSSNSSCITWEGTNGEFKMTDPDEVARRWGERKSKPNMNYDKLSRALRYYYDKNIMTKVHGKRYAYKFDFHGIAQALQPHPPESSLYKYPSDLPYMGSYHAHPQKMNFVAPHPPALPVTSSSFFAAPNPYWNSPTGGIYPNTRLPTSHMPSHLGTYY
In short: as §1

ELF1 = ELF1 (Homo sapiens, UniProt P32519 1-619)
In short: as §1

EHF = target: T5, EHF (Homo sapiens, UniProt Q9NZC4 1-300)
T5 sequence: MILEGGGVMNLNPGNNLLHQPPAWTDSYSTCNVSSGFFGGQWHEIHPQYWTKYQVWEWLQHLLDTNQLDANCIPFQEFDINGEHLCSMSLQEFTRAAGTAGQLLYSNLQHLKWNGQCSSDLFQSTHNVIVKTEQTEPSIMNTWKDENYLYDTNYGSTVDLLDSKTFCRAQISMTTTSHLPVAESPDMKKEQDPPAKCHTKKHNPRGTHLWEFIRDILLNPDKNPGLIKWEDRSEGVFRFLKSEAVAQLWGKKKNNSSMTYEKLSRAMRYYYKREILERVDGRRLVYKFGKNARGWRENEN
In short: as §1

SPI1 = SPI1 (Homo sapiens, UniProt P17947 1-270)
In short: as §1

SPIB = SPIB (Homo sapiens, UniProt Q01892 1-262)
In short: as §1

ELK3 = target: T6, ELK3 (Homo sapiens, UniProt P41970 1-407)
T6 sequence: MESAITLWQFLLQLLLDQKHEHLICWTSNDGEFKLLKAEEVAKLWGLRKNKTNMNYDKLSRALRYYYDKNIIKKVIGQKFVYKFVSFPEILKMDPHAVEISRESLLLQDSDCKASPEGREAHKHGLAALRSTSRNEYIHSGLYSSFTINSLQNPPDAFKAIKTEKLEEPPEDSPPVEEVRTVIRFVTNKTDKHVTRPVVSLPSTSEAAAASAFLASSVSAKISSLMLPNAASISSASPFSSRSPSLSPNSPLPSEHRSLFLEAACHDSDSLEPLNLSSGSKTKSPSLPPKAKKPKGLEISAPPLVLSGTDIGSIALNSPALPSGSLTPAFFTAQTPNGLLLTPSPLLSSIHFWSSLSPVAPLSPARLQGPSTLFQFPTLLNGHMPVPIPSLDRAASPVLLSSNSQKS
In short: as §1

ELF1, sequence (P32519 whole entry): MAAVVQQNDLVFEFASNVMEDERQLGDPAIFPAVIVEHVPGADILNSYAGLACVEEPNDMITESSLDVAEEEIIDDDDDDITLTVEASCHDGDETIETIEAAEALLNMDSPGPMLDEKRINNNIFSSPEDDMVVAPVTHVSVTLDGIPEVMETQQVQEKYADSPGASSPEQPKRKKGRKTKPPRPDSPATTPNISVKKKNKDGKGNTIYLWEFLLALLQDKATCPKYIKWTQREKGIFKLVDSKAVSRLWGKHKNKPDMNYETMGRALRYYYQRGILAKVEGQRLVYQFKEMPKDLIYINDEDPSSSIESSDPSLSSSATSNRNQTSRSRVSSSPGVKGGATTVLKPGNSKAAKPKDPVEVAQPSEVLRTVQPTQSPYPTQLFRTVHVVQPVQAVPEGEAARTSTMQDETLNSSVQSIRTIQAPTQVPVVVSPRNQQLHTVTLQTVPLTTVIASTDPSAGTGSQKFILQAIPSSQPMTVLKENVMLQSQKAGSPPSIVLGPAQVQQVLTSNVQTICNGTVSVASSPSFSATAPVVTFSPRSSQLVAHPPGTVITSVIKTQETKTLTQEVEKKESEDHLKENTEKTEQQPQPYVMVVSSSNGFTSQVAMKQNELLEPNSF
SPIB, sequence (Q01892 whole entry): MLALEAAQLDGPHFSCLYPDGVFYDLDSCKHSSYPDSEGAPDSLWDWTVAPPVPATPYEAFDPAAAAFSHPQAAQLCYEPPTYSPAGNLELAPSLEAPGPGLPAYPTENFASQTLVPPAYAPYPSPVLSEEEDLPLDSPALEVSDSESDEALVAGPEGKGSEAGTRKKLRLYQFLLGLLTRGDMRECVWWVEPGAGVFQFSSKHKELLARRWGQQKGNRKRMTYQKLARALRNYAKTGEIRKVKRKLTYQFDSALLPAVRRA

Sequence	binding signal (FLI1)	binding signal (ELK1)	binding signal (GABPA)	binding signal (ERG)	binding signal (ELF1)	binding signal (EHF)	binding signal (SPI1)	binding signal (SPIB)	binding signal (ELK3)
GCCCTT	1.23 fold enrichment (6-mer frequency, TF over GST control)	1.11 fold enrichment (6-mer frequency, TF over GST control)	1.18 fold enrichment (6-mer frequency, TF over GST control)	1.16 fold enrichment (6-mer frequency, TF over GST control)	1.25 fold enrichment (6-mer frequency, TF over GST control)	1.19 fold enrichment (6-mer frequency, TF over GST control)	1.22 fold enrichment (6-mer frequency, TF over GST control)	1.28 fold enrichment (6-mer frequency, TF over GST control)	1.24 fold enrichment (6-mer frequency, TF over GST control)
CGTTCT	1.37 fold enrichment (6-mer frequency, TF over GST control)	1.41 fold enrichment (6-mer frequency, TF over GST control)	1.44 fold enrichment (6-mer frequency, TF over GST control)	1.55 fold enrichment (6-mer frequency, TF over GST control)	1.5 fold enrichment (6-mer frequency, TF over GST control)	1.3 fold enrichment (6-mer frequency, TF over GST control)	1.39 fold enrichment (6-mer frequency, TF over GST control)	1.43 fold enrichment (6-mer frequency, TF over GST control)	1.52 fold enrichment (6-mer frequency, TF over GST control)
GATGTA	1.29 fold enrichment (6-mer frequency, TF over GST control)	1.46 fold enrichment (6-mer frequency, TF over GST control)	1.21 fold enrichment (6-mer frequency, TF over GST control)	1.27 fold enrichment (6-mer frequency, TF over GST control)	1.26 fold enrichment (6-mer frequency, TF over GST control)	1.38 fold enrichment (6-mer frequency, TF over GST control)	1.3 fold enrichment (6-mer frequency, TF over GST control)	1.31 fold enrichment (6-mer frequency, TF over GST control)	1.35 fold enrichment (6-mer frequency, TF over GST control)
TTTTAA	1.26 fold enrichment (6-mer frequency, TF over GST control)	1.28 fold enrichment (6-mer frequency, TF over GST control)	1.25 fold enrichment (6-mer frequency, TF over GST control)	1.2 fold enrichment (6-mer frequency, TF over GST control)	1.29 fold enrichment (6-mer frequency, TF over GST control)	1.22 fold enrichment (6-mer frequency, TF over GST control)	1.32 fold enrichment (6-mer frequency, TF over GST control)	1.26 fold enrichment (6-mer frequency, TF over GST control)	1.3 fold enrichment (6-mer frequency, TF over GST control)
CGTAAT	1.19 fold enrichment (6-mer frequency, TF over GST control)	1.14 fold enrichment (6-mer frequency, TF over GST control)	1.13 fold enrichment (6-mer frequency, TF over GST control)	1.19 fold enrichment (6-mer frequency, TF over GST control)	1.18 fold enrichment (6-mer frequency, TF over GST control)	1.13 fold enrichment (6-mer frequency, TF over GST control)	1.16 fold enrichment (6-mer frequency, TF over GST control)	1.19 fold enrichment (6-mer frequency, TF over GST control)	1.04 fold enrichment (6-mer frequency, TF over GST control)
ATTTCT	1.45 fold enrichment (6-mer frequency, TF over GST control)	1.51 fold enrichment (6-mer frequency, TF over GST control)	1.51 fold enrichment (6-mer frequency, TF over GST control)	1.5 fold enrichment (6-mer frequency, TF over GST control)	1.48 fold enrichment (6-mer frequency, TF over GST control)	1.3 fold enrichment (6-mer frequency, TF over GST control)	1.47 fold enrichment (6-mer frequency, TF over GST control)	1.43 fold enrichment (6-mer frequency, TF over GST control)	1.32 fold enrichment (6-mer frequency, TF over GST control)
TAAATG	1.22 fold enrichment (6-mer frequency, TF over GST control)	1.21 fold enrichment (6-mer frequency, TF over GST control)	1.34 fold enrichment (6-mer frequency, TF over GST control)	1.27 fold enrichment (6-mer frequency, TF over GST control)	1.34 fold enrichment (6-mer frequency, TF over GST control)	1.27 fold enrichment (6-mer frequency, TF over GST control)	1.36 fold enrichment (6-mer frequency, TF over GST control)	1.35 fold enrichment (6-mer frequency, TF over GST control)	1.29 fold enrichment (6-mer frequency, TF over GST control)
TCTATT	1.33 fold enrichment (6-mer frequency, TF over GST control)	1.3 fold enrichment (6-mer frequency, TF over GST control)	1.18 fold enrichment (6-mer frequency, TF over GST control)	1.25 fold enrichment (6-mer frequency, TF over GST control)	1.29 fold enrichment (6-mer frequency, TF over GST control)	1.28 fold enrichment (6-mer frequency, TF over GST control)	1.28 fold enrichment (6-mer frequency, TF over GST control)	1.28 fold enrichment (6-mer frequency, TF over GST control)	1.18 fold enrichment (6-mer frequency, TF over GST control)
